In PubChem BioAssay:
The source made the active and inactive calls.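 How the source made its calls, unless noted: active means mean inhibition above 46.5%, the solvent-only control mean plus 3 SD; inactive means the rest.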

What was measured:
[1] = target: Nuclear receptor coactivator 3 (Homo sapiens) (UniProt Q9Y6Q9); assay: SRC3 coactivator transcriptional activity inhibitors, confirmation, cell-based, luminescence, quadruplicate (AID 588792;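 active means mean inhibition over 43.08%, the solvent-only control mean plus 3 SD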;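 further: 0% = DMSO treated cells and 100% = gossypol at 36 µM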); settings: HEK293 GAL4-SRC3 luciferase reporter, at 3.6 µM, hits give high values
Nuclear receptor coactivator 3 (Homo sapiens), sequence (Q9Y6Q9 whole entry, looked up, the tested form may be a part): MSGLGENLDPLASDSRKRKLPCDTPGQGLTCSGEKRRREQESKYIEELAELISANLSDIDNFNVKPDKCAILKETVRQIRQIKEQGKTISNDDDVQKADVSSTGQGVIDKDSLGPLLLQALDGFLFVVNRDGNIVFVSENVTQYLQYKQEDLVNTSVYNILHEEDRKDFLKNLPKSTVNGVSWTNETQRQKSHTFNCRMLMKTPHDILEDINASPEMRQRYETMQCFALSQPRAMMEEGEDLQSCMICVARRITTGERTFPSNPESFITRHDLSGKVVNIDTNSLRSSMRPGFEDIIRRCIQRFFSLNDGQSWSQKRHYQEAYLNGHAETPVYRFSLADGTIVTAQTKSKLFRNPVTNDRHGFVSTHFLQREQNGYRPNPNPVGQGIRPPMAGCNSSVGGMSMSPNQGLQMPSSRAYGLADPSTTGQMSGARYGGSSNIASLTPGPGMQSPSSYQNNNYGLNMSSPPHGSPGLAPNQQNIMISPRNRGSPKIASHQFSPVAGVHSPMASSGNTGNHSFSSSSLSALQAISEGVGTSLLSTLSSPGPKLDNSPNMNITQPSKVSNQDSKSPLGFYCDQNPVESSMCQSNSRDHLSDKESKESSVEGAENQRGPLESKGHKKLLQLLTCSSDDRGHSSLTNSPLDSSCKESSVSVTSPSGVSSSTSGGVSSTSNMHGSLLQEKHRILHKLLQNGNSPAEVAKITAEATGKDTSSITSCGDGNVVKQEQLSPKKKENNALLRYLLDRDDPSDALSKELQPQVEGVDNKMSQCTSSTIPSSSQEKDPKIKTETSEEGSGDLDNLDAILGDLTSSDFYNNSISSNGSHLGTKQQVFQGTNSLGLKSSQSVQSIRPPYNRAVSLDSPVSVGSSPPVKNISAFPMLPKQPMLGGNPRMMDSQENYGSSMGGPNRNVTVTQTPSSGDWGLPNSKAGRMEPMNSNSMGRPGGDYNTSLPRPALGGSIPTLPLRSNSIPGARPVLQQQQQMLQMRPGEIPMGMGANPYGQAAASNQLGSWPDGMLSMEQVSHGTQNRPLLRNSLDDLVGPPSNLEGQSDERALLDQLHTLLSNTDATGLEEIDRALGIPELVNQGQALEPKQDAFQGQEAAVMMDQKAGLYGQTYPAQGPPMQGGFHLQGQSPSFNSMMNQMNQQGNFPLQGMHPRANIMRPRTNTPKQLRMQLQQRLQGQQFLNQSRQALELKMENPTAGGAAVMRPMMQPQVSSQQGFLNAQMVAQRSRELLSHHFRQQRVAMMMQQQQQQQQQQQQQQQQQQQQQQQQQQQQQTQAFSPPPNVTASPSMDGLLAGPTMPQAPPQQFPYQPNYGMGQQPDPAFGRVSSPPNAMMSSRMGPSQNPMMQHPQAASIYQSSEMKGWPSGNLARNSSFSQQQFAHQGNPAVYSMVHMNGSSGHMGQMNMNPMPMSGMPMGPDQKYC

[2] = system: transactivating tegument protein VP16 (Human herpesvirus 1), Gal4-VP16 luciferase reporter; assay: VP16 transactivation inhibitors, counter-screen for SRC3 inhibitor project, cell-based, luminescence, high throughput (AID 588794; in the data active means inhibition above about 30%); settings: mammalian cells, VP16-driven luciferase reporter luminescence; at 3.6 µM; hits give high values
[3] = target: Nuclear receptor coactivator 1 (Homo sapiens) (UniProt Q15788); assay: SRC1 coactivator transcriptional activity inhibitors, confirmation, cell-based, luminescence, quadruplicate (AID 588820;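 active means mean inhibition above 46.68%, the untreated control wells mean plus 3 SD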;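 further: 0% = DMSO wells and 100% = gossypol 36 µM treated wells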); settings: HEK293 GAL4-SRC1 luciferase reporter, at 3.6 µM, hits give high values
[4] = VP16 transactivation inhibitors, counter-screen for SRC1 inhibitor project, cell-based, luminescence, high throughput (AID 588824; in the data active means inhibition above about 25%); settings: cell-based VP16 transactivation luciferase luminescence; at 3.6 µM; hits give high values
[5] = StAR promoter reporter inhibitors, counter-screen for LRH-1 inverse agonist project, cell-based, luminescence, high throughput (AID 651611; in the data active means inhibition above about 28%); settings: StAR promoter luciferase reporter counterscreen, at 3.6 µM, hits give high values
[6] = target: Nuclear receptor subfamily 5 group A member 2 (Homo sapiens) (UniProt O00482); assay: LRH-1 (NR5A2) inverse agonists, retest, confirmation, cell-based, luminescence (AID 651613; in the data active means inhibition above about 42%;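 further: HEK293T cells co-transfected with LRH-1 and StAR promoter luciferase reporter; 0% = vehicle wells and 100% = parental cells lacking receptor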); settings: cell-based LRH-1 luciferase reporter, inverse agonism; at 3.6 µM; hits give high values
Nuclear receptor subfamily 5 group A member 2 (Homo sapiens), sequence (O00482 whole entry, looked up): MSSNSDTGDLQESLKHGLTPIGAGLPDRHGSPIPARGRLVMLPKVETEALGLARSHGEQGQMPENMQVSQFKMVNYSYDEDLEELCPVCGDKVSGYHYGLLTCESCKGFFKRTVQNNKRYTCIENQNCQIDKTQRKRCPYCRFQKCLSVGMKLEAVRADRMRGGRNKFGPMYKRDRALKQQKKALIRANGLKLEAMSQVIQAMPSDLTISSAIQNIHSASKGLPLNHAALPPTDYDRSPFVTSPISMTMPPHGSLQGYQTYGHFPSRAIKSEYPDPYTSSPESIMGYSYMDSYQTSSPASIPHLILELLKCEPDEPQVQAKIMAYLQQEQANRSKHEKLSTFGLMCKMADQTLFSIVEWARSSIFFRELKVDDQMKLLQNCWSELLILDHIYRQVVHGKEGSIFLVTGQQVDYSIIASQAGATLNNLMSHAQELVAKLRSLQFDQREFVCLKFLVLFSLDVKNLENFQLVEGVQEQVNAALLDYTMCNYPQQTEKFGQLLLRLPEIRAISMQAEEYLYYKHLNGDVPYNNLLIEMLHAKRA

[7] = target: Steroidogenic factor 1 (Homo sapiens) (UniProt Q13285); assay: SF1 (NR5A1) inverse agonists, counter-screen for LRH-1 inverse agonist project, cell-based, luminescence, high throughput (AID 651614; in the data active means inhibition above about 44%;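 further: cells cotransfected with StAR promoter reporter and SF1 expression vector; 0% = vehicle on cells with receptor and 100% = vehicle on cells lacking receptor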); settings: cell-based SF1 luciferase reporter, at 3.6 µM, hits give high values
Steroidogenic factor 1 (Homo sapiens), sequence (Q13285 whole entry, looked up, the tested form may be a part): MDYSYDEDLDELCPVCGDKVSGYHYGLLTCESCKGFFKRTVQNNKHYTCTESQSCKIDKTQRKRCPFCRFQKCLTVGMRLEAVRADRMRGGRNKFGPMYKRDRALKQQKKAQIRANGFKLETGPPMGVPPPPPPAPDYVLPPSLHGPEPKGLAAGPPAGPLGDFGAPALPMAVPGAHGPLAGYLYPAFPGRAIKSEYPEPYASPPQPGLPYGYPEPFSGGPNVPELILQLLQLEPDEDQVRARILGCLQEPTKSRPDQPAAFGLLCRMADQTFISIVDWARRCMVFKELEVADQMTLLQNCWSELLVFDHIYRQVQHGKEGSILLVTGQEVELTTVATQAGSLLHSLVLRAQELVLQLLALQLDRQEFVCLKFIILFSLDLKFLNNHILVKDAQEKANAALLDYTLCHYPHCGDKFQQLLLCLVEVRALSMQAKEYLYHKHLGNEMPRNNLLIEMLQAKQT

[8] = VP16 transactivation reporter inhibitors, counter-screen for LRH-1 inverse agonist project, cell-based, luminescence, high throughput (AID 651615; in the data active means inhibition above about 33%); settings: Gal4-VP16 luciferase reporter cells, at 3.6 µM, hits give high values
[9] = system: transactivating tegument protein VP16 (Human herpesvirus 1); assay: VP16 transactivation reporter inhibitors, counter-screen for SRC2 inhibitor project, cell-based, luminescence, single concentration (AID 652007; in the data active means inhibition above about 36%); settings: cell-based VP16 transactivation luciferase reporter, at 8.9 µM, hits give high values
[10] = target: Nuclear receptor coactivator 2 (Homo sapiens) (UniProt Q15596); assay: SRC2 coactivator transcriptional activity inhibitors, confirmation, cell-based, luminescence, HEK293, triplicate (AID 652008); settings: HEK293 GAL4-SRC2 luciferase reporter, at 8.9 µM, hits give high values;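 further: 0% = DMSO-treated cells and 100% = Gossypol at 36 µM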
Nuclear receptor coactivator 2 (Homo sapiens), sequence (Q15596 whole entry, looked up, the tested form may be a part): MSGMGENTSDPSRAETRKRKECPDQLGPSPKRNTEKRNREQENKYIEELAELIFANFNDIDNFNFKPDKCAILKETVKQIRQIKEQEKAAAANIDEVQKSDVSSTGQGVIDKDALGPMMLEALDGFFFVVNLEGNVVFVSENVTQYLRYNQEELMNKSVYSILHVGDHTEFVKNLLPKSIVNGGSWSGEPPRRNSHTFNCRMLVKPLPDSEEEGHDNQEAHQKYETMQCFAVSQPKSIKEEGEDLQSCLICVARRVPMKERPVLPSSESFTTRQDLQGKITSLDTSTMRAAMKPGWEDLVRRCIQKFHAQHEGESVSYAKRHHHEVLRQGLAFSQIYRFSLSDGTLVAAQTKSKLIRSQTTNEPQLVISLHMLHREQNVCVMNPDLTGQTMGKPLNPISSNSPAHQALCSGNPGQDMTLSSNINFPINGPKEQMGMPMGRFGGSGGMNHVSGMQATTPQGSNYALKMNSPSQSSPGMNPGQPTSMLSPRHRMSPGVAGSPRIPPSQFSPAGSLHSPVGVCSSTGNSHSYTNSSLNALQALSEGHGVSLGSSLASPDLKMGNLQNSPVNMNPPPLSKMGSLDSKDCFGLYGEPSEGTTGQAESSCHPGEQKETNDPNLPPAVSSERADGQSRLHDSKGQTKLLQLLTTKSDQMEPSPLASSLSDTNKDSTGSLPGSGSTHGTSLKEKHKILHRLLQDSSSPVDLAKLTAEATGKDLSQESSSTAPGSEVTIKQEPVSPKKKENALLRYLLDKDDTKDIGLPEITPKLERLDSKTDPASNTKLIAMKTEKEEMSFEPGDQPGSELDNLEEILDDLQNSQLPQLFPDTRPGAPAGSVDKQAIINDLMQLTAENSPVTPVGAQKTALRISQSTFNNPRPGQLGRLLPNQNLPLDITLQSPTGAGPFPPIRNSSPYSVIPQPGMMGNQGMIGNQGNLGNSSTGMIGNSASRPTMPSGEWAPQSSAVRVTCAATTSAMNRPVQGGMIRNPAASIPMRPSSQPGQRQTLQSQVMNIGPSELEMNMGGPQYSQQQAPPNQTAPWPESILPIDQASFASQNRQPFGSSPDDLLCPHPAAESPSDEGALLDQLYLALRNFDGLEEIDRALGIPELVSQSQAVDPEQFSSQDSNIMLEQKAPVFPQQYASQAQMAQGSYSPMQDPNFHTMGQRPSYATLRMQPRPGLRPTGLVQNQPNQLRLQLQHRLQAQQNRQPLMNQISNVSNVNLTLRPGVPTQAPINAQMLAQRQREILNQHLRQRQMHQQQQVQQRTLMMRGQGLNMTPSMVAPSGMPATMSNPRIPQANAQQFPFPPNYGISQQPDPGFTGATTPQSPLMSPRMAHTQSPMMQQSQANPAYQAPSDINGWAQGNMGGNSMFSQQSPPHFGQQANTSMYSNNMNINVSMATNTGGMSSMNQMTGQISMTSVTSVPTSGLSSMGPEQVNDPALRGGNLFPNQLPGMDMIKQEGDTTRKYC

Measured: inhibition

O=C(CCl)N(c1ccccc1)C1CCS(=O)(=O)C1 (stereo not given)
inactive: [2] 18% | [3] 22.3% | [4] 14% | [8] 16.8%
active: [1] 55.4% | [5] 50.6% | [6] 71.3% | [7] 65.1% | [9] 40.7% | [10] 57.2%

CC1(C)N=C(N)N=C(N)N1c1ccc(CCCCc2ccccc2)cc1
active: [2] 68.2% | [3] 60.1% | [4] 66% | [5] 63.7% | [6] 89.9% | [7] 85.7% | [8] 80.6%
inactive: [1] 31.1% | [9] 26.9% | [10] 29.4%

Cc1ccc(-c2nc(-c3ccccn3)no2)cc1
inactive: [3] 29% | [6] 11% | [8] 25%
active: [1] 59.3% | [2] 48.7% | [4] 43.9% | [5] 39.1% | [7] 52% | [9] 66.8% | [10] 85.5%

O=c1ccc2ccccc2c2ccccc12
active: [1] 73.2% | [2] 70.8% | [3] 58.7% | [4] 70% | [5] 76.7% | [6] 93.6% | [7] 90.3% | [8] 88.1% | [9] 68.3% | [10] 84.5%

Cc1ccc(NC(=O)O/N=C/c2c(C)nn(C(C)(C)C)c2C)cc1Cl
active: [1] 90.4% | [2] 88% | [3] 87.3% | [4] 85.3% | [5] 88.2% | [6] 93% | [7] 89.2% | [8] 86.5% | [9] 94.6% | [10] 98.3%

COc1cc(OC)cc(-c2cc3nc(C)c(CCC(=O)O)c(C)n3n2)c1
active: [1] 66.4% | [2] 69.9% | [3] 55.8% | [4] 64.1% | [5] 64.9% | [6] 76.4% | [7] 71% | [8] 69% | [9] 89.9% | [10] 93.3%

CC1CCCN(c2ncnc3c2cnn3-c2ccc(Cl)cc2)C1 (stereo not given)
active: [1] 88.7% | [2] 84.3% | [3] 74.4% | [4] 71.4% | [5] 80.3% | [6] 60.3% | [7] 79.2% | [8] 66.5% | [9] 82% | [10] 93.9%

O=C(CSc1nnc(-c2cccnc2)s1)Nc1ccnc2ccccc12
inactive: [1] 32.3% | [3] -3.87% | [5] 21% | [9] 23.7% | [10] 35%
active: [2] 46.7% | [4] 51.2% | [6] 57% | [7] 56.1% | [8] 55.6%

Cc1nc2c(O)c3c(c(O)c2nc1C)C1C=CC3CC1
active: [1] 96.9% | [2] 93.2% | [3] 88.9% | [4] 92.6% | [5] 91.8% | [6] 107% | [7] 96.3% | [8] 98.5% | [9] 75% | [10] 79.4%

CCCc1ccc(-c2ccc(/C=C/C(=O)O)cc2)nc1
active: [1] 76% | [2] 71.9% | [3] 70.6% | [4] 67.7% | [5] 77.9% | [6] 85.6% | [7] 76.9% | [8] 68.6% | [9] 85.7% | [10] 94.6%

OCC1OC(n2ccc3c2ncn2ncnc32)C(O)C1O (stereo not given)
active: [1] 64.6% | [2] 44.2% | [3] 55.1% | [4] 38.2% | [5] 52.8% | [6] 49.2% | [8] 60.2%
inactive: [7] 38.8% | [9] 12.2% | [10] 46.4%

COc1cccc(-c2nnc3n2N=C(C(C)(C)C)CS3)c1
inactive: [9] 26.6%
active: [1] 89.1% | [2] 64.5% | [3] 72.3% | [4] 71.4% | [5] 56.7% | [6] 64.9% | [7] 60.9% | [8] 75.4% | [10] 73.7%

CCC1=C(CC2NCCc3ccccc32)CC2c3cc(OC)c(OC)cc3CCN2C1 (stereo not given)
active: [1] 90.6% | [2] 84.9% | [3] 63.7% | [4] 85.7% | [5] 87.4% | [6] 98.3% | [7] 88.3% | [8] 93.9% | [9] 47.1% | [10] 52.6%

CC(=O)OC[C@]12CC[C@H]3[C@@](C)(CC[C@H]4C(C)(C)CCC[C@]34C)[C@@H]1CC(C1=CC(=O)OC1O)O2 (stereo not given in full)
inactive: [3] -93.3%
active: [1] 93.2% | [2] 90% | [4] 90.8% | [5] 92.7% | [6] 110% | [7] 97.1% | [8] 95% | [9] 96% | [10] 93.4%

CN=c1scc(-c2ccccc2F)n1/N=C/c1ccc[nH]1
active: [1] 89% | [2] 86.5% | [3] 71.6% | [4] 75.6% | [5] 87.2% | [6] 70.1% | [7] 85.6% | [8] 78.1% | [9] 87.7% | [10] 96.1%

CC(C)(C)NCC(=Cc1ccccc1)C(=O)c1ccccc1
inactive: [3] -38.5%
active: [1] 50% | [2] 82.9% | [4] 87.5% | [5] 44.6% | [6] 84.1% | [7] 84.3% | [8] 89.1% | [9] 72.5% | [10] 71.1%

O=C(OCCC12CC3CC(CC(C3)C1)C2)c1ccc(NCc2cc(O)ccc2O)cc1
inactive: [2] 25.4% | [3] 11.1%
active: [1] 88.1% | [4] 57.7% | [5] 72.6% | [6] 80.7% | [7] 75.3% | [8] 83.8% | [9] 97.1% | [10] 98.4%

COc1ccc(/C=C2\SC(=O)N(CCCC(=O)Nc3cc(Cl)ccc3C(=O)O)C2=O)cc1
active: [1] 86.5% | [2] 77% | [3] 75.5% | [4] 70.3% | [5] 83.7% | [6] 94% | [7] 82% | [8] 75.7% | [9] 93.9% | [10] 97.8%

O=C(O)c1ccc(N/N=C/c2ccc3nccnc3c2)cc1
active: [5] 48.4% | [7] 61% | [9] 42.2% | [10] 75.5%
inactive: [1] 17.8% | [2] 10.9% | [3] -44.9% | [4] 10.3% | [6] 21.4% | [8] 14.8%

Cc1cc(C)c(C#N)c(SCc2nnc(-c3ccccc3)o2)n1
inactive: [3] 38.8% | [6] -23.7% | [7] 27.9% | [8] 15.5%
active: [1] 66.3% | [2] 59.8% | [4] 32.9% | [5] 33.1% | [9] 46.2% | [10] 82.9%

O=C(Nc1nc2cc3c(cc2s1)OCCO3)C1=COCCO1
inactive: [1] 30.4% | [2] 26.9% | [3] -78.2% | [4] 13.4% | [5] 24.4% | [6] -3.27% | [8] 4.13%
active: [7] 52.2% | [9] 70.8% | [10] 81.6%

Cc1cc(C)c2sc(NNC(=O)c3ccc(S(=O)(=O)N4CCc5ccccc5C4)cc3)nc2c1
inactive: [9] -4.24% | [10] 29.3%
active: [1] 46.6% | [2] 41.1% | [3] 50% | [4] 46.6% | [5] 68.6% | [6] 89.6% | [7] 66.8% | [8] 66.6%

Cc1ccc(NC(=O)c2cc(C)n(-c3ccccc3)c2C)cc1
active: [1] 43.4% | [5] 45.2% | [9] 61.3% | [10] 69.8%
inactive: [2] 23.7% | [3] 1.09% | [4] -11.4% | [6] -63.5% | [7] 20.4% | [8] -42.7%

COc1ccc2c(c1)-c1c(ssc1=S)C(C)(C)N2
active: [1] 73.3% | [2] 54.6% | [3] 64% | [4] 50.3% | [5] 28.7% | [6] 46.7% | [8] 67.9% | [10] 49.7%
inactive: [7] 41.5% | [9] 6.45%

COc1cc(SC)ccc1C(=O)Nc1nc2ccccc2[nH]1
active: [1] 92.1% | [2] 90% | [3] 85.9% | [4] 89.4% | [5] 95.1% | [6] 103% | [7] 96.5% | [8] 92.6% | [9] 96.4% | [10] 99.5%

NC(=S)NN=C1c2cc(OCCN3CCOCC3)ccc2-c2ccc(OCCN3CCOCC3)cc21
active: [1] 53.8% | [2] 68.8% | [4] 65.2% | [5] 89.9% | [6] 96.3% | [7] 82.2% | [8] 91.7% | [9] 68.6% | [10] 58.9%
inactive: [3] 8.8%

N#Cc1c(NC(=O)CSc2ncn[nH]2)sc2c1CCCCC2
inactive: [3] 28.3%
active: [1] 51.8% | [2] 65.9% | [4] 59% | [5] 29.9% | [6] 62.8% | [7] 50.1% | [8] 60.7% | [9] 87.6% | [10] 88%

CC1OC2CC(=O)OC2C2=C1C(=O)c1c(O)cccc1C2=O (stereo not given)
active: [1] 97.6% | [2] 95.2% | [3] 97.5% | [4] 95.2% | [5] 96.8% | [6] 110% | [7] 98.2% | [8] 96.8% | [9] 98.9% | [10] 99.7%

S=C(NCCCCN(Cc1ccc(Cl)cc1)c1ccc(Br)cn1)NCCCc1cnc[nH]1
active: [1] 93.1% | [2] 72.5% | [3] 76.5% | [4] 60.9% | [5] 90.1% | [6] 103% | [7] 96.7% | [8] 86.5% | [10] 54.5%
inactive: [9] 23.1%

COc1ccc(-n2ncc3c(N(C)C4CCCCC4)ncnc32)cc1
inactive: [3] 37.6% | [6] -23.3% | [7] 28.6% | [8] 20.2%
active: [1] 63.9% | [2] 53.6% | [4] 40.1% | [5] 30% | [9] 42.7% | [10] 80.3%
